From the supplement of paper PMC8728848
Only a selection was taken, and the strongest signals are over-represented in it overall.

Experiments:
Experiment in all cases: glycan array binding signal (z-score within array); higher = stronger binding
Conditions in all cases: glycan notation: IUPAC condensed, linker removed
[1] = biological target: Fuc(a1-2)Gal(b1-3)[Fuc(a1-4)]GlcNAc(b1-2)Man(a1-3)[Fuc(a1-2)Gal(b1-3)[Fuc(a1-4)]GlcNAc(b1-2)Man(a1-3)]Man(b1-4)GlcNAc(b1-4)GlcNAc
Method in brief: (§1)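 Arrays were curated from the Consortium for Functional Glycomics database, 3228 in total, and kept only where the protein sequence was available. Binding is expressed as a within-array Z-score. This score was averaged across arrays of the same protein sequence at different concentrations or buffers and across linkers, and negative values can be read as non-binding.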

[2] = biological target: Fuc(a1-2)Gal(b1-4)GlcNAc(b1-2)Man(a1-3)[Fuc(a1-2)Gal(b1-4)GlcNAc(b1-2)Man(a1-6)]Man(b1-4)GlcNAc(b1-4)[Fuc(a1-6)]GlcNAc
Method in brief: as §1

[3] = biological target: Fuc(a1-2)Gal(b1-4)GlcNAc(b1-2)[Fuc(a1-2)Gal(b1-4)GlcNAc(b1-4)]Man(a1-3)[Fuc(a1-2)Gal(b1-4)GlcNAc(b1-2)Man(a1-6)]Man(b1-4)GlcNAc(b1-4)GlcNAc
Method in brief: as §1

[4] = biological target: Fuc(a1-2)Gal(b1-4)GlcNAc(b1-3)[Fuc(a1-2)Gal(b1-4)GlcNAc(b1-6)]GalNAc
Method in brief: as §1

[5] = biological target: Fuc(a1-2)Gal6S(b1-3)GlcNAc6S
Method in brief: as §1

[6] = biological target: Fuc(a1-2)[Gal(a1-3)]Gal(b1-3)GalNAc
Method in brief: as §1

[7] = biological target: Fuc(a1-2)[Gal(a1-3)]Gal(b1-4)GlcNAc(b1-3)[Fuc(a1-2)[Gal(a1-3)]Gal(b1-4)GlcNAc(b1-6)]GalNAc
Method in brief: as §1

[8] = biological target: Fuc(a1-2)[GalNAc(a1-3)]Gal(b1-3)GalNAc(a1-3)[Fuc(a1-2)]Gal(b1-4)GlcNAc
Method in brief: as §1

[9] = biological target: Fuc(a1-2)[GalNAc(a1-3)]Gal(b1-3)GalNAc(b1-3)Gal(a1-4)Gal(b1-4)Glc
Method in brief: as §1

[10] = biological target: Fuc(a1-2)[GalNAc(a1-3)]Gal(b1-4)GlcNAc
Method in brief: as §1

[11] = biological target: Fuc(a1-2)[GalNAc(a1-3)]Gal(b1-4)GlcNAc(b1-3)Gal(b1-4)GlcNAc(b1-3)Gal(b1-4)GlcNAc
Method in brief: as §1

[12] = biological target: Fuc(a1-2)[GalNAc(a1-3)]Gal(b1-4)[Fuc(a1-3)]GlcNAc
Method in brief: as §1

[13] = biological target: Fuc(a1-2)[GalNAc(a1-4)]Gal(b1-4)GlcNAc
Method in brief: as §1

[14] = biological target: Fuc(a1-3)[Gal(b1-4)]GlcNAc6S
Method in brief: as §1

[15] = biological target: Fuc(a1-3)[Gal3S(b1-4)]GlcNAc
Method in brief: as §1

[16] = biological target: Fuc(a1-3)[Gal3S(b1-4)]GlcNAc6S
Method in brief: as §1

[17] = biological target: Gal(a1-3)Gal(b1-4)GlcNAc(b1-2)Man
Method in brief: as §1

[18] = biological target: Gal(a1-3)Gal(b1-4)[Fuc(a1-3)]GlcNAc(b1-2)Man(a1-3)[Gal(a1-3)Gal(b1-4)[Fuc(a1-3)]GlcNAc(b1-2)Man(a1-6)]Man(b1-4)GlcNAc(b1-4)GlcNAc
Method in brief: as §1

[19] = biological target: Gal(b1-3)GalNAc(b1-4)Gal(b1-4)Glc
Method in brief: as §1

[20] = biological target: Gal(b1-3)GlcNAc(b1-2)Man(a1-3)[Gal(b1-3)GlcNAc(b1-2)Man(a1-6)]Man(b1-4)GlcNAc(b1-4)[Fuc(a1-6)]GlcNAc
Method in brief: as §1

[21] = biological target: Gal(b1-3)GlcNAc(b1-3)Gal(b1-4)GlcNAc(b1-2)[Gal(b1-3)GlcNAc(b1-3)Gal(b1-4)GlcNAc(b1-6)]Man(a1-6)[Gal(b1-3)GlcNAc(b1-3)Gal(b1-4)GlcNAc(b1-2)Man(a1-3)]Man(b1-4)GlcNAc(b1-4)[Fuc(a1-6)]GlcNAc
Method in brief: as §1

[22] = biological target: Gal(b1-3)[Fuc(a1-4)]GlcNAc(b1-2)Man
Method in brief: as §1

[23] = biological target: Gal(b1-4)GlcNAc(b1-2)Man(a1-3)[Gal(b1-4)GlcNAc(b1-2)Man(a1-6)][Gal(b1-4)GlcNAc(b1-4)]Man(b1-4)GlcNAc(b1-4)[Fuc(a1-6)]GlcNAc
Method in brief: as §1

[24] = biological target: Gal(b1-4)GlcNAc(b1-3)Gal(b1-4)GlcNAc(b1-2)[Gal(b1-4)GlcNAc(b1-3)Gal(b1-4)GlcNAc(b1-6)]Man(a1-6)[Gal(b1-4)GlcNAc(b1-3)Gal(b1-4)GlcNAc(b1-2)Man(a1-3)]Man(b1-4)GlcNAc(b1-4)[Fuc(a1-6)]GlcNAc
Method in brief: as §1

[25] = biological target: Gal(b1-4)GlcNAc(b1-3)Gal(b1-4)GlcNAc(b1-3)Gal(b1-4)GlcNAc(b1-2)[Gal(b1-4)GlcNAc(b1-3)Gal(b1-4)GlcNAc(b1-3)Gal(b1-4)GlcNAc(b1-6)]Man(a1-6)[Gal(b1-4)GlcNAc(b1-3)Gal(b1-4)GlcNAc(b1-3)Gal(b1-4)GlcNAc(b1-2)Man(a1-3)]Man(b1-4)GlcNAc(b1-4)[Fuc(a1-6)]GlcNAc
Method in brief: as §1

[26] = biological target: Gal(b1-4)GlcNAc(b1-3)Gal(b1-4)GlcNAc(b1-3)Gal(b1-4)GlcNAc(b1-3)Gal(b1-4)GlcNAc(b1-3)Gal(b1-4)GlcNAc(b1-2)Man(a1-3)[Gal(b1-4)GlcNAc(b1-3)Gal(b1-4)GlcNAc(b1-3)Gal(b1-4)GlcNAc(b1-3)Gal(b1-4)GlcNAc(b1-3)Gal(b1-4)GlcNAc(b1-2)Man(a1-6)]Man(b1-4)GlcNAc(b1-4)[Fuc(a1-6)]GlcNAc
Method in brief: as §1

[27] = biological target: Gal(b1-4)GlcNAc(b1-3)[GlcNAc(b1-6)]Gal(b1-4)GlcNAc
Method in brief: as §1

[28] = biological target: Gal(b1-4)GlcNAc(b1-6)GalNAc
Method in brief: as §1

[29] = biological target: Gal3S(b1-4)GlcNAc
Method in brief: as §1

B1: OGAN (protein)
chain: MVQKESQATLEERESELSSNPAASAGASLEPPAAPAPGEDNPAGAGGAAVAGAAGGARRFLCGVVEGFYGRPWVMEQRKELFRRLQKWELNTYLYAPKDDYKHRMFWREMYSVEEAEQLMTLISAAREYEIEFIYAISPGLDITFSNPKEVSTLKRKLDQVSQFGCRSFALLFNDIDHNMCAADKEVFSSFAHAQVSITNEIYQYLGEPETFLFCPTEYCGTFCYPNVSQSPYLRTVGEKLLPGIEVLWTGPKVVSKEIPVESIEEVSKIIKRAPVIWDNIHANDYDQKRLFLGPYKGRSTELIPRLKGVLTNPNCEFEANYVAIHTLATWYKSNMNGVRKDVVMTDSEDSTVSIQIKLENEGSDEDIETDVLYSPQMALKLALTEWLQEFGVPHQY
glycan array binding signal (z-score) [1]: 0.055 | glycan array binding signal (z-score) [2]: -0.047 | glycan array binding signal (z-score) [3]: -0.036 | glycan array binding signal (z-score) [4]: -0.036 | glycan array binding signal (z-score) [5]: 0.263 | glycan array binding signal (z-score) [6]: 0.104 | glycan array binding signal (z-score) [7]: 0.056 | glycan array binding signal (z-score) [8]: 23.3 | glycan array binding signal (z-score) [9]: 7.17 | glycan array binding signal (z-score) [10]: -0.083 | glycan array binding signal (z-score) [11]: -0.044 | glycan array binding signal (z-score) [12]: -0.028 | glycan array binding signal (z-score) [13]: -0.033 | glycan array binding signal (z-score) [14]: -0.052 | glycan array binding signal (z-score) [15]: 0.055 | glycan array binding signal (z-score) [16]: -0.076 | glycan array binding signal (z-score) [17]: -0.037 | glycan array binding signal (z-score) [18]: -0.048 | glycan array binding signal (z-score) [19]: -0.029 | glycan array binding signal (z-score) [20]: -0.064 | glycan array binding signal (z-score) [21]: 0.166 | glycan array binding signal (z-score) [22]: -0.036 | glycan array binding signal (z-score) [23]: -0.086 | glycan array binding signal (z-score) [24]: -0.01 | glycan array binding signal (z-score) [25]: -0.03 | glycan array binding signal (z-score) [26]: -0.001 | glycan array binding signal (z-score) [27]: -0.059 | glycan array binding signal (z-score) [28]: -0.053 | glycan array binding signal (z-score) [29]: -0.067
